# Values without a mark were called inactive.
# How the values were obtained:
# Experiment in all cases: log2 ratio of Biotin-Ahx-Ub-VS probe labelling (fragment/DMSO); higher = less target engagement (more negative = stronger competition), active = hit call of the paper (q ≤ 0.05, log2 ratio ≤ -1)
# Details in all cases: compound concentration: 200 uM; treatment time: 3 h
# USP42 = molecular target: T1, USP42 (UniProt Q9H9J4)
# T1 sequence (whole entry): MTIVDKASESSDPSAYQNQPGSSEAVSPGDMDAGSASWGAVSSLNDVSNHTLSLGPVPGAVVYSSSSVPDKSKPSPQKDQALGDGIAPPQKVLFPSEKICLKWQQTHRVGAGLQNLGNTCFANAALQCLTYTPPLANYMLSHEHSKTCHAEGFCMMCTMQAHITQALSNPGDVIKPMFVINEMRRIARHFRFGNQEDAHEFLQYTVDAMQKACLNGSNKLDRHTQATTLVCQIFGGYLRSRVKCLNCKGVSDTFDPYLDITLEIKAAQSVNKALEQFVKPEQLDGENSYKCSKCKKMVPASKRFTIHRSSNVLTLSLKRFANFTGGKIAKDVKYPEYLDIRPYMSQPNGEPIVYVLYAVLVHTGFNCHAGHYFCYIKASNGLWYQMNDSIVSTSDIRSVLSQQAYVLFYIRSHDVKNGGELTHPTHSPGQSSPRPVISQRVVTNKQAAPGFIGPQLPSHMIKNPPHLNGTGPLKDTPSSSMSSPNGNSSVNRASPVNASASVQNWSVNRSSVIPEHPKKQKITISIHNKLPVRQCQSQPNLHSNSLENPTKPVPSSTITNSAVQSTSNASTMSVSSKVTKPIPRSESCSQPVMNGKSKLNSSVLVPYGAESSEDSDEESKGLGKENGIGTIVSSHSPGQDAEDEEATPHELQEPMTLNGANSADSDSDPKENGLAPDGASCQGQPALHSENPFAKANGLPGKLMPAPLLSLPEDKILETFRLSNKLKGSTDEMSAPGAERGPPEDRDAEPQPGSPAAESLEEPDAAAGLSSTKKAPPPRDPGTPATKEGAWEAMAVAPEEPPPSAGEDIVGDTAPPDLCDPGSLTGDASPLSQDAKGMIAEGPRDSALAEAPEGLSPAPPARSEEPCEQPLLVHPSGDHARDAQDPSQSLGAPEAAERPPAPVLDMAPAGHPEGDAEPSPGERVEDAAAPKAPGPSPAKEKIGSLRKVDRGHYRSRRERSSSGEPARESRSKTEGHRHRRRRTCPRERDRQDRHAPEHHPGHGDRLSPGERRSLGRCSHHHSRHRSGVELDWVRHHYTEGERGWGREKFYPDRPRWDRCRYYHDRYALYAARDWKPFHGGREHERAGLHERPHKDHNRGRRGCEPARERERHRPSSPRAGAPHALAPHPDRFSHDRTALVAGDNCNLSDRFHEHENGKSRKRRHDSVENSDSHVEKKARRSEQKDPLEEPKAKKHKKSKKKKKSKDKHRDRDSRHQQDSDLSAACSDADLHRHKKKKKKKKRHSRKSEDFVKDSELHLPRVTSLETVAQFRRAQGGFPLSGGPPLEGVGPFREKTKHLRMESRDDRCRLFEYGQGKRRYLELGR
# Procedure, shortened: (§1)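 Labelled DUBs from HEK293T lysate were NeutrAvidin-enriched, digested with LysC and trypsin, and run by diaPASEF LC-MS/MS. Before that, each 495 µg sample in Tris/CHAPS/IGEPAL buffer with protease inhibitors was treated in triplicate with fragment at 200 µM or vehicle for 3 h, then with Biotin-Ahx-Ub-VS at 0.5 µM final for 1 h. Values are average log2 ratios of fragment over vehicle by unpaired t-test, based on global-median-normalised Spectronaut label-free quantities from proteins with ≥2 unique peptides.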
# USP46 = USP46 (UniProt P62068)
# Procedure, shortened: as §1
# USP47 = molecular target: T2, USP47 (UniProt Q96K76)
# T2 sequence (whole entry): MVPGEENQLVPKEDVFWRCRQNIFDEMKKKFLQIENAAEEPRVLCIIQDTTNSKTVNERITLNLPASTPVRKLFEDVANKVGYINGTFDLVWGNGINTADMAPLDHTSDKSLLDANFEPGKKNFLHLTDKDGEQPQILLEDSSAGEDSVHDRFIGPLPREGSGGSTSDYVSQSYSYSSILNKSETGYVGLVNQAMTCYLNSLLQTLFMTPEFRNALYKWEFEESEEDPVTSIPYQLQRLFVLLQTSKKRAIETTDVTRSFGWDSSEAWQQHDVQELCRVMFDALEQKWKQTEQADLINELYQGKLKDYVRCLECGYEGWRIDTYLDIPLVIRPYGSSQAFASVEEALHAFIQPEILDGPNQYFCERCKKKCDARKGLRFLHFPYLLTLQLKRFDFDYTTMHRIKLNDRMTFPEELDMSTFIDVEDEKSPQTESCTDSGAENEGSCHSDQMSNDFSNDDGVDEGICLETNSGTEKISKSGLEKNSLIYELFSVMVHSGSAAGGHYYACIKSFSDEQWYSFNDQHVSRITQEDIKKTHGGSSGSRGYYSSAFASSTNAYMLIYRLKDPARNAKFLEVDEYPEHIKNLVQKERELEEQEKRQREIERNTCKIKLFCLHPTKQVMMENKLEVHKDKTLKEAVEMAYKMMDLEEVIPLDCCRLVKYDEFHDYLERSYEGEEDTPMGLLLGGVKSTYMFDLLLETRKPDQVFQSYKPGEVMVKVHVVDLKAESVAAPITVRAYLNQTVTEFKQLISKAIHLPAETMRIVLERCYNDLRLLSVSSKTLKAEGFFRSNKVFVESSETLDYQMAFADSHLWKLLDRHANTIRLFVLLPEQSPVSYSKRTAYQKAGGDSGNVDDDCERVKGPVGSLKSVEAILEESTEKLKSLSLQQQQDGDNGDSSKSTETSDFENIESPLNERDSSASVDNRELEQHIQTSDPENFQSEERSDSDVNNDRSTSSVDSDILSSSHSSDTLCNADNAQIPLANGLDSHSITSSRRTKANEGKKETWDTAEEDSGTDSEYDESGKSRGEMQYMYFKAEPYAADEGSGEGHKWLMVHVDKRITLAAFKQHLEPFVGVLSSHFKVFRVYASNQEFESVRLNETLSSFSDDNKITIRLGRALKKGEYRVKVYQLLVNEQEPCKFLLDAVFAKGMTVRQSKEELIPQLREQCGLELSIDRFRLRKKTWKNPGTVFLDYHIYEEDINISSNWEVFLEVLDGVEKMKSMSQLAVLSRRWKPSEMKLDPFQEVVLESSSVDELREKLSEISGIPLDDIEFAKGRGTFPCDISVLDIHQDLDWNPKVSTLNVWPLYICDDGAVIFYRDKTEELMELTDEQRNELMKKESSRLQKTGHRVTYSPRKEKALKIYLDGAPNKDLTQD
# Procedure, shortened: as §1
# USP48 = molecular target: T3, USP48 (UniProt Q86UV5)
# T3 sequence (whole entry): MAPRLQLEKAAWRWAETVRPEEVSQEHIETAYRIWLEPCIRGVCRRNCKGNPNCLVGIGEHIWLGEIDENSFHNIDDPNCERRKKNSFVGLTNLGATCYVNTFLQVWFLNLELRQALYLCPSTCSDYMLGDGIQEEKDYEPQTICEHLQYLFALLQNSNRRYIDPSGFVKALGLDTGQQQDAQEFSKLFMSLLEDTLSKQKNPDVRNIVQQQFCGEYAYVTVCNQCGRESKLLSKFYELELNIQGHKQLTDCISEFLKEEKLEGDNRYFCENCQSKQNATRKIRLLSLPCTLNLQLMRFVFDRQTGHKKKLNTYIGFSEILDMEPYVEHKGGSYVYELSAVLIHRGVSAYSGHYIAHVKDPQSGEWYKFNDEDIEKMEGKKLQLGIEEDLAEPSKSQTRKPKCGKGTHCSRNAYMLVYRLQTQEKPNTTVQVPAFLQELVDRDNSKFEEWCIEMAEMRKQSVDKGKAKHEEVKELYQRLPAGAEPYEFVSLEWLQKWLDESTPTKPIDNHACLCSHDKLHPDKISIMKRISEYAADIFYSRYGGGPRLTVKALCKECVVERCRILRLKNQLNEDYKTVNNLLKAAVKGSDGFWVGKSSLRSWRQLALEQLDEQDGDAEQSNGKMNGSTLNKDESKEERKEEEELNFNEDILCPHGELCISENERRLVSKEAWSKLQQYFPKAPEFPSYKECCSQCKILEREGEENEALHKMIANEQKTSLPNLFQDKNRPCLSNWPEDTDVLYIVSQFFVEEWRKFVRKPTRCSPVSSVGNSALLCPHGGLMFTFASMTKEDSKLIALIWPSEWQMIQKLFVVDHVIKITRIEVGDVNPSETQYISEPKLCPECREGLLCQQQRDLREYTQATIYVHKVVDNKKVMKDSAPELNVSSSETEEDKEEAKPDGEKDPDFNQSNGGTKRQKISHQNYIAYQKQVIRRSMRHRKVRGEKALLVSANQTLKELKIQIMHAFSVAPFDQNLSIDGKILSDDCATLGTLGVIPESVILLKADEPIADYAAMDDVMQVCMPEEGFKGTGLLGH
# Procedure, shortened: as §1
# USP5 = molecular target: T4, USP5 (UniProt P45974)
# T4 sequence (whole entry): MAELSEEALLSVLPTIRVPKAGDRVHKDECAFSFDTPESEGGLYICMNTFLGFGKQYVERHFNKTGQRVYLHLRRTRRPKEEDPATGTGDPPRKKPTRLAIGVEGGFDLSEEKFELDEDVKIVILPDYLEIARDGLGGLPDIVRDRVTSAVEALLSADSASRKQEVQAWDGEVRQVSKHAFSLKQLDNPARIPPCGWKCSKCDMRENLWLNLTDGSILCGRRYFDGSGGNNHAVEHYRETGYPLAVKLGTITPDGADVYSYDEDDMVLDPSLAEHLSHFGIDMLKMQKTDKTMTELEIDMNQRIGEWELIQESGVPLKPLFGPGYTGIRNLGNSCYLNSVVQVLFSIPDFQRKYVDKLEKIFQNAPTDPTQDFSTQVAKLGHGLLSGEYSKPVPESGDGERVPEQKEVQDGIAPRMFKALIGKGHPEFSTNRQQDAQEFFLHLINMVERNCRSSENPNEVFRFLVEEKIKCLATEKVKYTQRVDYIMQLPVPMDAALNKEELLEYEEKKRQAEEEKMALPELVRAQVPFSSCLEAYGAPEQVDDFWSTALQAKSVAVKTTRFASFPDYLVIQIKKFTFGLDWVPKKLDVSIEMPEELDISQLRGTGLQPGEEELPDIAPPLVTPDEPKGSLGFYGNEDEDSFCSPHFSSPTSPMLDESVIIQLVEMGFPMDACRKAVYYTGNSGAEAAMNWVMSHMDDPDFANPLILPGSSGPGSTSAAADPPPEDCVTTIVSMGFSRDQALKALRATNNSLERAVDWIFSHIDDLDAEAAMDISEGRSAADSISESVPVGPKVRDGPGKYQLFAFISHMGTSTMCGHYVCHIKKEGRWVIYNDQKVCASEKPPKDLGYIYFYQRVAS
# Procedure, shortened: as §1
# USP54 = USP54 (UniProt Q70EL1)
# Procedure, shortened: as §1
# USP7 = USP7 (UniProt Q93009)
# Procedure, shortened: as §1
# USP8 = molecular target: T5, USP8 (UniProt P40818)
# T5 sequence (whole entry): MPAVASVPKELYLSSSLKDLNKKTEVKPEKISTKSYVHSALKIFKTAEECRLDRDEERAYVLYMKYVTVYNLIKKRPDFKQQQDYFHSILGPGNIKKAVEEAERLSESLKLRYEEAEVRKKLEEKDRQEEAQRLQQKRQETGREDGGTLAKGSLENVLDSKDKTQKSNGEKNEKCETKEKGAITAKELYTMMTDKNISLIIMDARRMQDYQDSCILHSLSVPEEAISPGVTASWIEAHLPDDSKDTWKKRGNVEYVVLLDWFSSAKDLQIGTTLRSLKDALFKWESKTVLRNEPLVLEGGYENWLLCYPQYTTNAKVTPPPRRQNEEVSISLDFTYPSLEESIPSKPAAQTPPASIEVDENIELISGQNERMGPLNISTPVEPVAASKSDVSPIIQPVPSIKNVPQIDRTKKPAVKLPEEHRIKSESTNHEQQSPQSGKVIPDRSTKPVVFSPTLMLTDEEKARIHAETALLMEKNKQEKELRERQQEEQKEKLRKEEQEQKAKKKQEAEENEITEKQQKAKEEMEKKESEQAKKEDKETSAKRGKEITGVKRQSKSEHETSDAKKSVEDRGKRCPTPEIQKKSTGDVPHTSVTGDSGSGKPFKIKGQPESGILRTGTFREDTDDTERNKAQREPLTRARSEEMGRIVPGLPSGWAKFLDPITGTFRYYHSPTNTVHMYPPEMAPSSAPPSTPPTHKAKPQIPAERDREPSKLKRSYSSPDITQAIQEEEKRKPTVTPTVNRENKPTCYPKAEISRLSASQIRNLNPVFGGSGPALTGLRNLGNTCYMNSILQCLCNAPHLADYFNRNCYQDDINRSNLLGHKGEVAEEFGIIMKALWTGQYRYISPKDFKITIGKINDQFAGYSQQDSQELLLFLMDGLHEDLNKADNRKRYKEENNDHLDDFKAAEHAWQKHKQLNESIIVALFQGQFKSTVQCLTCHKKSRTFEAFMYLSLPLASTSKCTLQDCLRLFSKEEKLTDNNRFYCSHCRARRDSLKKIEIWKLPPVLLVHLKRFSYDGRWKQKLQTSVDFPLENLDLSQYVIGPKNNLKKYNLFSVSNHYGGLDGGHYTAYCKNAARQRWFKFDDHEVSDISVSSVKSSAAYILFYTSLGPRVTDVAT
# Procedure, shortened: as §1
# USP9X = USP9X (UniProt Q93008)
# Procedure, shortened: as §1
# UniProt O00487 = molecular target: UniProt O00487
# Procedure, shortened: as §1
# Chain of USP46 (P62068 whole entry): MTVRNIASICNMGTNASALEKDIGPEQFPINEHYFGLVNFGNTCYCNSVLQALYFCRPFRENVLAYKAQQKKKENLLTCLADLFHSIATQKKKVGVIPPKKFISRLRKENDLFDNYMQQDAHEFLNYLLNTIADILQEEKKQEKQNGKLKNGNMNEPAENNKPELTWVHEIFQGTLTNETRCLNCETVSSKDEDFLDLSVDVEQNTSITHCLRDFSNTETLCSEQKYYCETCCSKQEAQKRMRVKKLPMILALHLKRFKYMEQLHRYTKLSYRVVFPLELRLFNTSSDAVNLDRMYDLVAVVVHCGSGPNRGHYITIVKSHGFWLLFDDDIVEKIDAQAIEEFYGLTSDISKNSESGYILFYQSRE
# Chain of USP9X (Q93008 whole entry): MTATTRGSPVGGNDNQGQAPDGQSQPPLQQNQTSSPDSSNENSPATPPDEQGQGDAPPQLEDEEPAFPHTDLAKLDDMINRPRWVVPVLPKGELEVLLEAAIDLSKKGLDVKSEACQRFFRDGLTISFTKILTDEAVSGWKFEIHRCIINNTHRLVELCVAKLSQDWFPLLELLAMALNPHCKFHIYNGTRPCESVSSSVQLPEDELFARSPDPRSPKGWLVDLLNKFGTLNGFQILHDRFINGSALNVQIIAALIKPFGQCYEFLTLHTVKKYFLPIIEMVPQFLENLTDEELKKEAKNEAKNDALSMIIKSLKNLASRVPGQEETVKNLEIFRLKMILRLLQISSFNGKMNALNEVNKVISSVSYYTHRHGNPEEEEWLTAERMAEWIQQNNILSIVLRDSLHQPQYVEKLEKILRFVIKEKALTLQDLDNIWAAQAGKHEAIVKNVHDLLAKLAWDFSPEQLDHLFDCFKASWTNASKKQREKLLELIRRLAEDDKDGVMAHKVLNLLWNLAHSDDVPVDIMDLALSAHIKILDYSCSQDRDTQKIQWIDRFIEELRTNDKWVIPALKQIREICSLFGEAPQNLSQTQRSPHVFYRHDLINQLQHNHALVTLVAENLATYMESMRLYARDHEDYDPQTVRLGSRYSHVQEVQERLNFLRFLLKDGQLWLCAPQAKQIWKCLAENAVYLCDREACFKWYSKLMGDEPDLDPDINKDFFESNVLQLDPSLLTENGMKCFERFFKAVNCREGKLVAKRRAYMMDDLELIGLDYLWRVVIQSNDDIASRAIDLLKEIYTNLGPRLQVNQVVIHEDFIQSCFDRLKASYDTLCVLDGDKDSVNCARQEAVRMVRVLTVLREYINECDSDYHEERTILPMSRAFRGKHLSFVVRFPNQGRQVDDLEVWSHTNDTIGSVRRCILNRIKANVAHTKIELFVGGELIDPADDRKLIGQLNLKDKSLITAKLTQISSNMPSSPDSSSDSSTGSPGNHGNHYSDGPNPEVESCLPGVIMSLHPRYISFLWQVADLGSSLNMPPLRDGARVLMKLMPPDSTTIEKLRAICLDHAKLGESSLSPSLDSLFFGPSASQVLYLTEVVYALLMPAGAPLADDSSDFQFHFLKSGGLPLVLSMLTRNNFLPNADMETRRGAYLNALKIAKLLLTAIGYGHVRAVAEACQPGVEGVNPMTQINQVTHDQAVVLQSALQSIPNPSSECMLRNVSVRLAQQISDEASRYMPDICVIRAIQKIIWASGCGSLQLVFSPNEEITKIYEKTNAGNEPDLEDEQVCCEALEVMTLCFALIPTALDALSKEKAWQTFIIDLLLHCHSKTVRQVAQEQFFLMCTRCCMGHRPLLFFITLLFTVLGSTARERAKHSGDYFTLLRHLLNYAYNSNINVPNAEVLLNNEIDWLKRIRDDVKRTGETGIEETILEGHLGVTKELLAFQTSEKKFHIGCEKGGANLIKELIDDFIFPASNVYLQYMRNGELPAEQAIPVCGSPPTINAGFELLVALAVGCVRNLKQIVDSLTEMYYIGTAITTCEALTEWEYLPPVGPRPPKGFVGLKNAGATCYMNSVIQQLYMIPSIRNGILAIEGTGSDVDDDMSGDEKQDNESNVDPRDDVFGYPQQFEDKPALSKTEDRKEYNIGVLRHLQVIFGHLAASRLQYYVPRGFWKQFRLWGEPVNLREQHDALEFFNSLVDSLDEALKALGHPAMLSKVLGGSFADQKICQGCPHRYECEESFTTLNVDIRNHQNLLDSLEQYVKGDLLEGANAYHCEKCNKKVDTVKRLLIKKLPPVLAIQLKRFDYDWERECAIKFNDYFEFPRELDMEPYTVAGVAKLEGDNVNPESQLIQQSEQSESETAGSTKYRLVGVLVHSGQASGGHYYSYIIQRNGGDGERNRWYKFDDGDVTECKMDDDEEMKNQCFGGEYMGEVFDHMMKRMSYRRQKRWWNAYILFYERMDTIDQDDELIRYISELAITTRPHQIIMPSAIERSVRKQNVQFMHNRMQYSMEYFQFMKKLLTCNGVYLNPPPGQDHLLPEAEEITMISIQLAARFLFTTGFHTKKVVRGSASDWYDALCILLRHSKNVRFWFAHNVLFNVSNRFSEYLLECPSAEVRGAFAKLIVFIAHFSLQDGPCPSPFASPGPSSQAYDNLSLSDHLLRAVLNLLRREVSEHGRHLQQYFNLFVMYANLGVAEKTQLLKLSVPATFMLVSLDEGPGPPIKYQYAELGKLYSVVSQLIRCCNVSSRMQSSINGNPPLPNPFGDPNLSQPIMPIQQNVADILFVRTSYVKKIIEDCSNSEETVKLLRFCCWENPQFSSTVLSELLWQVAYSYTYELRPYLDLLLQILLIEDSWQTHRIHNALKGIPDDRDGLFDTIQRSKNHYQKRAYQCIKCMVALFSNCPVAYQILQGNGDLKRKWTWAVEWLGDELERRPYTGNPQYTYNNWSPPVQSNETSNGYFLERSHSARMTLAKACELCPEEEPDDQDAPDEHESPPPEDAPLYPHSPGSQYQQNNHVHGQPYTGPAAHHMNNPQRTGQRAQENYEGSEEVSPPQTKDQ
# Chain of USP54 (Q70EL1 whole entry): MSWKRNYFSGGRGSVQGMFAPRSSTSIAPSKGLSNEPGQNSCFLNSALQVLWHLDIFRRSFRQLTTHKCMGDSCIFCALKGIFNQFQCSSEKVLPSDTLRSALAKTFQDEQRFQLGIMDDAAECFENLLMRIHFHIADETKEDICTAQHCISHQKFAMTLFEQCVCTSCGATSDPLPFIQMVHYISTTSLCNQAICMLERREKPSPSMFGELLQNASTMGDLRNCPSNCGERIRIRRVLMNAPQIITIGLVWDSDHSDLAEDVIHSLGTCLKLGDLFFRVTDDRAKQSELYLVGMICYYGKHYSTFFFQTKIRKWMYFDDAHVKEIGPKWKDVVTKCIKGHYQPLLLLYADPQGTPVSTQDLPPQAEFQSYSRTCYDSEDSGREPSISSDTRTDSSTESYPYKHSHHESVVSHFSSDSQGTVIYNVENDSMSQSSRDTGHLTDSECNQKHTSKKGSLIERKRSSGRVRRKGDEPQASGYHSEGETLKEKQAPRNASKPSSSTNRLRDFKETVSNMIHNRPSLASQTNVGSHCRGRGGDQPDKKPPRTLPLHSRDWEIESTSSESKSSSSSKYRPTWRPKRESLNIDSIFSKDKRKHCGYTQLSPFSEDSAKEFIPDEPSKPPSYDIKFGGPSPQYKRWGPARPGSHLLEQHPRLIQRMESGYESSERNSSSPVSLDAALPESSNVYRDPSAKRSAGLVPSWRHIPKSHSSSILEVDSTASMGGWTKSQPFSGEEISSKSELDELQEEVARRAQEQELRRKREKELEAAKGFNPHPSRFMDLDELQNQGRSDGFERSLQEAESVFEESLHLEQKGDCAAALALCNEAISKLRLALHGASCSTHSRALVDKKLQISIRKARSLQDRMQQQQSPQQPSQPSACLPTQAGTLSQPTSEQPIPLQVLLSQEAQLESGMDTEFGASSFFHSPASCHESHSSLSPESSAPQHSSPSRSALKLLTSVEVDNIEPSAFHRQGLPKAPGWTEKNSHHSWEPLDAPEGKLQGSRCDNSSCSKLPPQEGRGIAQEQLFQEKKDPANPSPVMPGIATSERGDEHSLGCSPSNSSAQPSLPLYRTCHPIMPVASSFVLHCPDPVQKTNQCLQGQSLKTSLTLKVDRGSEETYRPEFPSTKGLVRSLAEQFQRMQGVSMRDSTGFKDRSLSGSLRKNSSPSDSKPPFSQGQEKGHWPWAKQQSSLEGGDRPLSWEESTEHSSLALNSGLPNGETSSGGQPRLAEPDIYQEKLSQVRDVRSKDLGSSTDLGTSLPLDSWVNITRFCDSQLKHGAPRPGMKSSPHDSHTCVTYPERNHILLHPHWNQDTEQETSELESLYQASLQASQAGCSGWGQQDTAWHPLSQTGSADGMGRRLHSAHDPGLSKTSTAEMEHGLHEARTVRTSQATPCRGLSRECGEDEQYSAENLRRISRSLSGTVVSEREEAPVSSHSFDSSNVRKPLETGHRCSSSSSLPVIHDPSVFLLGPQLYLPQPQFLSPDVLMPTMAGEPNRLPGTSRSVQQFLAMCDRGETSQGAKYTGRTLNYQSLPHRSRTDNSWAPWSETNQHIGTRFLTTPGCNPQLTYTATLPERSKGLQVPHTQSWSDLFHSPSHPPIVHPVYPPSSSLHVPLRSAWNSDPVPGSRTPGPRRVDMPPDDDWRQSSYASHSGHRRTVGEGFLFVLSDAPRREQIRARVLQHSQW
# Chain of UniProt O00487 (O00487 whole entry): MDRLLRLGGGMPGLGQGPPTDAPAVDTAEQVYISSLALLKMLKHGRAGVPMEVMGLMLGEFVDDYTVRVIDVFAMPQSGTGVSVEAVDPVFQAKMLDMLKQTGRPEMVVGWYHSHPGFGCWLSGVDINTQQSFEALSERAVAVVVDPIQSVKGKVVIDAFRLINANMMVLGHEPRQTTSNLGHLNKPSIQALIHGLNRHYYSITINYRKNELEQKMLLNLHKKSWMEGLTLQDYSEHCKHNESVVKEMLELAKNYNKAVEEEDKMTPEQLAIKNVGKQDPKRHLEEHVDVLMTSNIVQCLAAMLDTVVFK
Compound,log2 ratio of Biotin-Ahx-Ub-VS probe labelling (USP42),log2 ratio of Biotin-Ahx-Ub-VS probe labelling (USP46),log2 ratio of Biotin-Ahx-Ub-VS probe labelling (USP47),log2 ratio of Biotin-Ahx-Ub-VS probe labelling (USP48),log2 ratio of Biotin-Ahx-Ub-VS probe labelling (USP5),log2 ratio of Biotin-Ahx-Ub-VS probe labelling (USP54),log2 ratio of Biotin-Ahx-Ub-VS probe labelling (USP7),log2 ratio of Biotin-Ahx-Ub-VS probe labelling (USP8),log2 ratio of Biotin-Ahx-Ub-VS probe labelling (USP9X),log2 ratio of Biotin-Ahx-Ub-VS probe labelling (UniProt O00487)
NC(=O)C1CCCCN1C(=O)CCl (stereo not given),-0.0547,0.025,-0.299,-1.03 (active),0.371,0.325,-0.76,-0.26,-0.213,-0.0664
Cl.O=C(CCl)N1CCN(Cc2ccccc2)CC1,0.128,-0.101,-0.389,-0.499,-0.052,0.13,-0.607,-0.333,-0.369,-0.299
COc1ccc(Cl)cc1NC(=O)CCl,0.21,-0.265,-0.266,-0.394,-0.409,0.0369,-0.593,-0.171,-0.48,-0.298

# Source: the supplement of paper PMC11732987, “Enantioselective OTUD7B fragment discovery through chemoproteomics screening and high-throughput optimisation” (Communications Chemistry, 2025)
